Sampled rows, rich in hits. Any-hit rate of the full collection: about 11%.
ALDH1A1 inh: qHTS Assay for Inhibitors of Aldehyde Dehydrogenase 1 (ALDH1A1). Aldehyde dehydrogenase 1A1 (Homo sapiens), P00352. Purified ALDH1A1, NADH fluorescence, propionaldehyde substrate. Potency, µM (doses to about 75.3 µM), actives largely listed as inhibitors. actives 7.3% (n = 220,000). AID 1030, 2008
PNC inhibitor: High Content Assay for Compounds that inhibit the Assembly of the Perinucleolar Compartment; PC3M PTB-GFP, PNC prevalence imaging, 16 h; hits give low values; activity change (PNC), negative = inhibition, % at 10 µM; actives 3.1% (n = 140,000);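 active = readout at or below -70, meaning at least 70% loss of cells showing the perinucleolar compartment, a nuclear body marking cancer cells; inconclusive = readout between -30 and a set limit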
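Compounds are pinned in duplicate onto adhered PC3M cells stably expressing GFP-tagged PTB and incubated 16 h at 37 C. Cells are then fixed, nuclei stained with Hoechst, and PNC-positive cells counted.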
IMPase cell inh: qHTS Assay for Identifying the Cell-Membrane Permeable IMPase Inhibitors; CHO-M1 cells, IP1 accumulation, HTRF TR-FRET ratio; 120,000 tested, under 10 active; inhibition (IP1 accumulation), % at 46.1 µM; AID 901, 2007; active = well fitted curve in the direction sought with a large enough effect in the signal ratio, not every such curve was filed as active; inconclusive = small, poorly fitted or top-dose-only effect, or a change in a side signal; inactive = no such curve, though single readings can be large or run the other way; the % refers to the signal ratio;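 note: cells stimulated with carbachol in lithium chloride buffer; higher means more IMPase inhibition seen as more IP1 and lower FRET ratio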
Target sequence (P97697 whole entry, looked up): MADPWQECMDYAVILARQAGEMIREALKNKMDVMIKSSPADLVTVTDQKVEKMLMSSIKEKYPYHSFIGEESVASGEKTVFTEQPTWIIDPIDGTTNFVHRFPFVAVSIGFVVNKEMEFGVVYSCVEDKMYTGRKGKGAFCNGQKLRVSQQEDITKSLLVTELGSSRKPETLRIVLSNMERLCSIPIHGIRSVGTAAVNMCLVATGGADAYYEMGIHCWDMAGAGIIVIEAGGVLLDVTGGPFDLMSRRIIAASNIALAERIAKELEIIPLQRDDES
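Seeded CHO-M1 cells were dosed with compound at up to 46 uM, stimulated with carbachol for 30 min, then lysed in IP-One detection reagents. Higher IP1 lowers the TR-FRET signal.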
HPGD block: qHTS Assay for Inhibitors of HPGD (15-Hydroxyprostaglandin Dehydrogenase). 15-hydroxyprostaglandin dehydrogenase [NAD(+)] (Homo sapiens), P15428. purified HPGD, NADH fluorescence kinetic, PGE2 substrate. Potency, µM, actives largely listed as inhibitors. actives 4.3% (n = 150,000). AID 894, 2007
Target sequence (P15428 whole entry, looked up): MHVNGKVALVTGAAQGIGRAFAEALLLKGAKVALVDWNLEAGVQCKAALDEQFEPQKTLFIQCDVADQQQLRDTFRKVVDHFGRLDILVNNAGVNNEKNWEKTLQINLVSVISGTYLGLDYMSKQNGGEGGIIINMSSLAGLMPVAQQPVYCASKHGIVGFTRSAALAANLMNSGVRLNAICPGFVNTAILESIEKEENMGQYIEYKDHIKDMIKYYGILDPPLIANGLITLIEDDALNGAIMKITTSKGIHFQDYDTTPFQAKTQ
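NADH formation kinetics: reaction with 30 uM PGE2 and 1 mM NAD+ (final), 20 nM enzyme, Tris-HCl pH 8 with Tween 20, after 15 min compound preincubation at room temperature. Fluorescence change, last versus first of five reads.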
IMPase Li cell: qHTS Assay for Identifying the Cell-Membrane Permeable IMPase Inhibitors: Potentiation with Lithium; CHO-M1 cells, IP1 TR-FRET (IP-One), carbachol + lithium; Potency, µM (doses to about 59.4 µM), hits mostly inhibitors; actives 0.35% (n = 210,000); active = well fitted curve in the direction sought with a large enough effect; inconclusive = small, poorly fitted or top-dose-only effect, or another doubt; inactive = no such curve, though single readings can be large; an effect the other way counts as inactive or inconclusive;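 note: IP1 builds up when IMPase is blocked and the TR-FRET signal falls; nearly all actives have a fitted effect of over 50% in size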
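CHO cells stably expressing M1 receptor (2000/well) were cultured 16–30 h, then exposed to compounds with a small lithium addition for 30 min at 37C. IP1 was measured by TR-FRET competition; AC50 from Hill fits.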
12-hLO inh: qHTS Assay for Inhibitors of 12-hLO (12-human lipoxygenase); Polyunsaturated fatty acid lipoxygenase ALOX12 (Homo sapiens), P18054; purified 12-hLO, xylenol orange hydroperoxide absorbance; Potency, µM (highest dose often 57.1 µM), most hits filed as inhibitors; actives 0.12% (n = 150,000); AID 1452, 2008; active = well fitted curve in the direction sought with a large enough effect; inconclusive = small, poorly fitted or top-dose-only effect, or another doubt; inactive = no such curve, though single readings can be large; an effect the other way counts as inactive or inconclusive; note: nearly all actives have a fitted effect of over 55% in size
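Hydroperoxide formation by human 12-lipoxygenase from 40 uM arachidonic acid was followed colorimetrically via ferric-xylenol orange complex, using the 573/405 nm absorbance ratio. Enzyme concentration was 150 nM, with 30 min reaction at room temperature.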
A number is an active result; n = inactive; u = inconclusive; x = not tested or not shown; [ ] = remark or other dose. Unless noted, calls come from the whole dose curve; as a rule, active = well fitted inhibition curve with a large enough effect (not every such curve was filed as active); inconclusive = small, poorly fitted or top-dose-only effect, or another doubt; inactive = no such curve, though single readings can be large or run the other way.

SMILES | ALDH1A1 inh | PNC inhibitor | IMPase cell inh | HPGD block | IMPase Li cell | 12-hLO inh
Cc1nn(Cc2ccccc2Cl)c2sc(C(=O)OC3CCCC3=O)cc12 (stereo not drawn) | 8.9µM | n | n | n | n | n
CCCCN(Cc1ccccc1)S(=O)(=O)c1ccc2[nH]c(=O)oc2c1 | 5µM | n | n | n | n | n
CCOC(=O)c1c(Nc2ccc(OCC)cc2)nnc(-c2ccccc2)c1-c1ccccc1 | x | x | n | x | x | x
Cc1ccnc(NC(c2ccsc2)c2ccc3ccc(C)nc3c2O)c1 (stereo not drawn) | 25µM | x | x | x | n | x
Cc1cc(C(F)F)n2nc(C(=O)Nc3ccc(C(C)C)cc3)nc2n1 | x | x | n | x | x | x
CCOC(=O)C1(CCCc2ccccc2)CCN(C(=O)Cc2nonc2C)CC1 | u | x | x | x | n | x
COc1ccc(OC)c(-c2cc(C(=O)NCc3cccs3)no2)c1 | u | n | n | u | n | n
CC1C/C(=N\NC(=S)NCc2ccccc2)CC(C)(C)C1 (stereo not drawn) | 25µM | u | n | n | n | u
COc1ccc(NC(=O)C/C(C)=N/NC(=O)C(=O)NC(C)C)c(OC)c1 | n | x | x | x | n | x
Cn1c(=O)[nH]c(=O)c2c1nc(N1CCOCC1)n2Cc1ccccc1 | x | x | n | x | x | x
NC(=S)N=Nc1c(O)n(Cc2ccccc2)c2ccccc12 | 2.5µM | -100 | x | n | n | n
Cc1nc(N2CCOCC2)nc(N2CCCC2)c1[N+](=O)[O-] | u | n | x | n | n | n
COCCCNC(=O)c1cc(C(=O)c2ccccc2Br)c[nH]1 | u | x | x | x | n | x
CCCCn1c(/N=C/c2ccc(N(C)C)cc2)nc2ccccc21 | 2.8µM | n | n | n | n | n
S=C(Nc1ccc2c(c1)Cc1ccccc1-2)Nc1ccc2c(c1)Cc1ccccc1-2 | n[13.5 µM] | x | x | n | u | n[11.4 µM]
COC(=O)c1cc(=O)n(Cc2ccc3c(c2)OCO3)c(=Nc2ccc(F)cc2)s1 | u | n | n | n | n | n
CCOC(=O)c1cc(C(=O)c2cc(Br)ccc2O)coc1=N | n | x | x | x | n | x
O=c1cc(-c2ccc(O)cc2)oc2ccc(O)cc12 | n | x | x | 20µM | n | n
COC(=O)c1cc(=O)n(Cc2ccco2)c(=Nc2ccc(F)c(Cl)c2)s1 | 3.5µM | n | n | n | n | n
CSc1nc(NC2CCCC2)c([N+](=O)[O-])c(NC2CCCC2)n1 | n | x | n | n | n | n
Cc1occc1C(=O)N/N=C/C=C/c1ccccc1[N+](=O)[O-] | n | x | x | x | n | x
COC(=O)c1ccc(NC(=O)CN2CCN(S(=O)(=O)c3cc(Cl)ccc3OC)CC2)cc1 | 2µM | n | n | n | n | n
CCC/C=C(\CCC)C(NC(=O)C(C)(C)C)c1ccc(C(=O)OC)cc1 (stereo not drawn) | n | x | x | n | n | n
CC(C)[C@@H](CC(=O)N[C@@H]1CCNC[C@H]1C(=O)N[C@H](CC(=O)N[C@@H](CCC(=O)O)CC(=O)O)Cc1c[nH]c2ccccc12)NC(=O)C[C@H](Cc1c[nH]c2ccccc12)NC(=O)[C@@H]1CNCC[C@H]1N | u | x | x | n | n | n
Cc1cccc(Cn2c(SCCN3CCOCC3)nc3c2c(=O)n(C)c(=O)n3C)c1 | u | n | n | n | n | n
SMILES | ALDH1A1 inh | PNC inhibitor | IMPase cell inh | HPGD block | IMPase Li cell | 12-hLO inh
CC(=O)Nc1ccc(NC(=O)CC2Sc3ccccc3NC2=O)cc1 (stereo not drawn) | x | x | n | x | x | x
Cc1ccccc1Oc1cc(-n2ncc(Cl)c(Cl)c2=O)ncn1 | 1.6µM | -87 | x | n | n | n
CC(=O)c1ccc(N2CCN(C(=O)c3cc4c(s3)CCCC4)CC2)cc1 | 22µM | x | x | x | n | x
CCOc1cccc(OCCn2cnc3ccccc3c2=O)c1 | n | -91 | x | n | n | n
CC1CC(C)CN(Cc2nc3c(c(=O)n(C)c(=O)n3C)n2CCN2CCOCC2)C1 (stereo not drawn) | 7.9µM | n | n | n | n | n
COc1ccc2c(c1)O[C@@H](c1ccc3c(c1)OCO3)[C@H](OC(=O)NS(=O)(=O)c1ccc(C)cc1)C2=O | n | x | x | n | n | x
Cc1cc(C)c(NC(=O)NC2CCCCC2)c(C)c1 | n | -113 | x | n | n | n
O=C(OC(C(=O)Nc1ccc(Cl)cc1C(F)(F)F)c1ccccc1)c1c(Cl)cccc1Cl (stereo not drawn) | 3.2µM | n | x | n | n | n
COC(=O)c1c(NC(C)=O)sc(C)c1C | n | x | x | x | n | x
CC(=O)c1cc(F)c(N2CCN(C(=O)Cc3ccccc3)CC2)cc1C | 8.9µM | n | n | 22µM | n | n
COC1=CC(=O)C[C@@H](C)[C@]12Oc1c(Cl)c(OC)cc(OC)c1C2=O | u | x | x | u | n | n
N[C@@H](CC1=CS(=O)(=O)c2ccc(Cl)cc21)C(=O)O | n[13.5 µM] | x | x | n | n | n[11.4 µM]
CCN(CC)c1ccc(C=C2C(=O)OC3(CCCC3)OC2=O)cc1 | 0.71µM | u | n | u | n | n
COc1ccccc1CCn1c(=O)c(CCc2ccccc2)nc2cncnc21 | u | x | x | x | n | x
CCn1c(SCC(=O)Nc2ccc(Cl)cc2)nc2nc3c(cc2c1=O)CCCC3 | u | n | n | n | n | n
COc1cc(/C=N/Nc2nc(C)nc3c2cnn3-c2ccccc2)ccc1O | n | x | x | x | n | x
CCC1CSC(Nc2ccc(C(=O)/C=C/c3ccc(Br)cc3)cc2)=N1 (stereo not drawn) | n | -103 | x | u | n | n
CCCCn1c(SCC(=O)c2ccc(OC)cc2OC)nc2cc(S(N)(=O)=O)ccc21 | 7.08µM | u | n | n | n | n
CCOC(=O)C1=C(C)NC(=O)C1CC(=O)Nc1ccccc1 (stereo not drawn) | n | u | n | 35µM | n | n

Source: PubChem
